# IL-2 act: IL-2 activation; IL-2 activation reporter assay, cell-based qHTS; stimulated with anti-CD3/CD4/CD28 beads; in transgenic mouse T cells; activation, % (series mostly up to about 46 µM); actives 0.065% (n = 360,000); AID 652025; in the data active means activation above about 50%; inconclusive means mostly about 30% to 49%; further: 0% is about no effect
#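 Quantitative HTS in unstimulated transgenic mouse T cells, with memory T cells as non-tolerant control and PMA/ionomycin as tolerance-bypass control. Compound pretreatment lasted 60 minutes before 18 h bead stimulation; EGFP/DsRed fluorescence read.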
# S-ASM inh: human S-ASM enzyme inhibition; P17405; placental ASM, HMU-PC fluorogenic substrate, 60 min; Potency, µM (titrated, usually from 57.5 µM), for the others: top-dose activity change, negative = inhibition, hits mostly inhibitors; actives 0.006% (n = 340,000); AID 504937; further: potency means the concentration at half of the fitted maximal effect
#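 HMU-PC0 cleavage (9 uM final) by human placental ASM, 60 min at 37 °C following 10 min compound exposure at RT; stopped at pH 10, fluorescence Ex 386/Em 447 nm.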
# PKM2 act: increases activity of human pyruvate kinase M2. P14618. purified PKM2, Kinase-Glo ATP luminescence, activation; response scale: 0% is enzyme alone, no compound. Potency, µM (titrated, usually from 57.5 µM), without a hit: top-dose activation, actives largely listed as activators. actives 0.34% (n = 260,000). AID 1631; further: potency means the concentration at half of the fitted maximal effect; on the % scale 0 is the no-effect control and ±100 the full control effect; nearly all actives have a fitted effect of over 55% in size
# Target sequence (P14618 whole entry, looked up): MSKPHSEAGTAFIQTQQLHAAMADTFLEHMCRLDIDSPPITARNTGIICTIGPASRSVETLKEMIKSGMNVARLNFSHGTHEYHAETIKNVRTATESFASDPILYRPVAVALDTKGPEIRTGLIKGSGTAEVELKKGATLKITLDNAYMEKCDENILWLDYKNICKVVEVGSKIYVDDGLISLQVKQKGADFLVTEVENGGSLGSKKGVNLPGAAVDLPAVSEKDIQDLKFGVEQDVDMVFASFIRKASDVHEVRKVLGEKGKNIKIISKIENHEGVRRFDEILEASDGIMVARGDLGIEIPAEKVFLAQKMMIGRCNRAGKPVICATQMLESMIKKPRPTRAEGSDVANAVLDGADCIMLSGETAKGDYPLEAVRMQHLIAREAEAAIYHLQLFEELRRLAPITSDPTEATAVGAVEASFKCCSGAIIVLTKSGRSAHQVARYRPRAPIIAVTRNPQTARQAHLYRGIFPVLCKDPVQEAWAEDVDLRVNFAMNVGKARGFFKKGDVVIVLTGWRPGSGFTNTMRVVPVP
#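 Kinase-Glo luminescence reports ATP generated from ADP (0.1 mM) and PEP (0.5 mM) by purified hPK-M2 after 1 h at room temperature, pH 7.2 imidazole buffer; intermediate enzyme activity allows detecting inhibitors and activators.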
# * hit, by the source's call; i = inactive; ? = inconclusive; / = not tested or not shown; [ ] = dose if it differs, or a comment. An excerpt weighted towards active compounds, which were near 0.33% of everything screened. Unless noted, the call rests on the fitted dose curve; in most records, active means well fitted curve in the direction sought with a large enough effect; inconclusive means small, poorly fitted or top-dose-only effect, or another doubt; inactive means no such curve, though single readings can be large; an effect the other way counts as inactive or inconclusive.
SMILES,IL-2 act,S-ASM inh,PKM2 act
O=C(O)c1ccc(N2C(=O)CC(SC(=NCc3ccc4c(c3)OCO4)Nc3ccccc3)C2=O)cc1 (centres undefined),1,-1%,-2%
CC[n+]1c(/C=C/c2c[nH]c3ccccc23)ccc2cc(C)ccc21,68*,?,-18%
Cc1cccc(/C(N)=N/OC(=O)Cc2cccc3ccccc23)c1,-2,-1%,0%
Cc1ccc(C)c(-n2sc3ccc(F)cc3c2=O)c1,-1,2%,/
Cc1c([N+](=O)[O-])cc(N2C(=O)C=CC2=O)cc1[N+](=O)[O-],0,-2%,/
CCCCn1c(=O)[nH]c(=O)c2c1nc(-c1ccc3ccccc3c1)n2CC,-1,20%,0%
Cc1ncc(CO)c2cc(S(=O)(=O)c3ccc(F)cc3)c(=O)oc12,4,-1%,-6%
CCC1=Nc2cc(C(=O)NCc3ccco3)ccc2Sc2ccccc21,-4,-8%,18µM*
CCNc1nc(NCC)n2c(SCC(=O)c3ccc(C(C)C)cc3)nnc2n1,3,-1%,-3%
COC(=O)c1cccc(NC(=O)Nc2ccc(Cl)c(Cl)c2)c1,-5,?,0%
Cc1cc(C)cc(NC(=O)CSc2nnc(-c3ccc(S(=O)(=O)N4CCCC4)cc3)o2)c1,-2,-4%,?
O=C(COc1ccc(Cl)cc1)OCC(=O)N1CCCCCC1,0,2%,1%
CCCCCC(=O)Nc1cccc(C2=NOC3(C2)C[C@H](C(N)=O)N(C(=O)COc2ccc(Cl)cc2)C3)c1 (some centres undefined),0,-16%,-8%
Cc1cccn2c(=O)c(C=C(C#N)C#N)c(N3CCN(C)CC3)nc12,-2,15%,0%
O=C(c1ccncc1)N1N=C(c2ccc(Br)cc2)CC1c1ccccc1O (centres undefined),0,-16%,7.9µM*
Cc1ccc(CSc2ncnc3c2cnn3Cc2ccccc2)cc1,-2,-6%,?
COc1cccc(NC(=O)CSC2=C(C#N)C(c3ccco3)C3=C(CCCC3=O)N2)c1 (centres undefined),-1,15%,0.79µM*
Cc1ccc(/C=C/C(=O)Nc2sc(C)c(C)c2C(=O)OC(C)C)o1,0,17%,16µM*
Cc1ccc(S(=O)(=O)NCc2c(-c3ccccc3)noc2C)cc1,-3,0%,?
O/C(=C\c1nc2ccccc2[nH]1)c1cccs1,1,36%,-15%
O=C(CNS(=O)(=O)c1cccs1)N1CCN(c2ccccn2)CC1,1,2%,22µM*
O=c1oc2ccc(Br)cc2cc1S(=O)(=O)c1ccc(F)cc1,-1,-3%,2.8µM*
Cc1nnc2sc(SCc3ccccc3Cl)nn2c1=O,-2,-4%,7.1µM*
O=C(Nc1c[nH]c(=O)[nH]c1=O)c1cccc(F)c1,-6,15%,/
N#C/C(=C\c1ccc(-c2ccccc2)cc1)c1nc(-c2ccco2)cs1,79*,1%,-1%
SMILES,IL-2 act,S-ASM inh,PKM2 act
Cc1cc(=O)oc2cc(OCC(=O)Nc3nnc(CC(C)C)s3)ccc12,-1,24%,-5%
CCOc1ccc(CNc2cccc(SC)c2)cc1,-1,-6%,14µM*
C=CCn1c(SCC(C)=O)nc2scc(-c3ccco3)c2c1=O,-1,-3%,/
CCOc1ccc(NC(=O)COC(=O)c2cc([N+](=O)[O-])ccc2N2CCOCC2)cc1,2,-14%,/
CCOc1ccc(S(=O)(=O)Nc2nc3ccccc3nc2-n2ccc(=NC(=O)c3cccs3)cc2)cc1,?,48%,5%
CCOC(=O)c1cnc(SCC(=O)Nc2ccc(N3CCOCC3)c(Cl)c2)nc1N,1,-4%,5%
CCOC(=O)c1c(-c2cccs2)csc1NC(=O)c1ccncc1,0,15%,-3%
Cn1nc(CC(=O)Nc2ccc3c(c2)CCC3)c2ccccc2c1=O,-2,-3%,-1%
CON(C)C(=O)/C=C/c1ccc([B-](F)(F)F)cc1,0,7%,/
COc1ccccc1N1CCN(C(=O)c2ccc(NS(=O)(=O)c3ccc(C)cc3)cc2)CC1,-1,0%,8.9µM*
Cc1ccc(C)c2[nH]c(=O)c(CCNS(=O)(=O)c3ccccc3)cc12,-3,-2%,?
CCOC(=O)c1c(NC(=O)/C=C/c2ccc(C)o2)sc(C)c1C,-3,20%,-3%
N#C/C(=C\c1ccc(Cl)cc1)c1nc(-c2ccco2)cs1,-2,6%,-5%
Cc1cc(Oc2ccc(=O)n(C)n2)nc(SCC(N)=O)n1,1,0%,0%
Cc1ccc(C)c(NC(=O)CSc2nc(C)cc(C)c2C#N)c1,0,-3%,3%
CC(C)n1cc(/C=C/c2cc[n+](C)cc2)c2ccccc21,295*,-20%,7%
O=C(NCC(=O)N1CCN(S(=O)(=O)c2ccc3c(c2)OCCO3)CC1)c1ccccc1F,0,-2%,/
Cc1ccc(C(=O)/C=C/c2c[nH]c3ccccc23)cc1,-1,119%,?
CCCCOc1ccc(C(=O)Nc2ccc(N3CCN(C(=O)C(C)C)CC3)cc2)cc1,0,-6%,2%
COc1ccccc1NC(=O)C1=C(C)NC(=O)NC1c1ccccc1[N+](=O)[O-] (centres undefined),-4,13%,25µM*
COc1cc(C#Cc2c(C=O)n(C)c3ccccc23)cc(OC)c1,51*,i,/
Cn1cncc1C#Cc1c(C=O)n(C)c2ccccc12,0,479%,/
O=C(COC(=O)CCN1C(=O)C2CC=CCC2C1=O)Nc1ccc(Cl)cc1F (centres undefined),0,2%,/
Cn1cnc2ncnc(Oc3ccc(Br)cc3)c21,0,1%,/
CN(c1ccc(C(=O)NCc2ccc3c(c2)OCO3)cc1)S(C)(=O)=O,-2,0%,-3%
SMILES,IL-2 act,S-ASM inh,PKM2 act
CCOC(=O)c1cc(-c2ccccc2)n(CCC(=O)N2CCN(c3ccccc3OC)CC2)c1C,-1,-6%,1%
Cc1cccc(C)c1NC(=O)CSc1nnc(-c2ccco2)c(-c2ccco2)n1,0,-16%,11µM*
COc1ccc2[nH]c3c4c(ccc3c2c1)C(=O)C=CC4=O,-5,-5%,1.3µM*
Cc1cc(C)n(Cc2ccc(C(=O)NCc3ccco3)o2)n1,0,-1%,-4%
Cn1c(OCc2cccnc2)nc2c1c(=O)n(Cc1ccc(Cl)cc1)c(=O)n2C,3,-9%,/
COc1ccccc1N1CCN(C(=O)C2CC(=O)N(c3ccccc3)C2)CC1 (centres undefined),0,-6%[11.5 µM],0%
O=C1c2oc3ccccc3c(=O)c2C(c2cccc(Br)c2)N1Cc1ccco1 (centres undefined),-1,-3%,20µM*
C/C(=N\Nc1ccc(F)cc1)c1ccncc1,5,-2%,-4%
CCN(CC)C(=O)Cn1c(C)c(/C=C/c2cc[n+](C)cc2)c2ccccc21,115*,?,0%
C=CCn1cc(/C=C/c2cc[n+](C)cc2)c2ccccc21,457*,-8%,-4%
CCSC1=N/C(=C\c2ccc(OC)cc2)C(=O)N1,-1,7%,-6%
Cc1c(/C=N/n2cnnc2)c2ccccc2n1CCOc1ccc(Cl)cc1,-3,35µM*,1%
COc1ccc(CNC(=O)C(C#N)c2nc3ccccc3nc2N2CCCC2)cc1 (centres undefined),122*,135%,-2%
